Consider twelve compounds from PubChem BioAssay (NCATS).

Where “and” joins values, the source holds several entries; their conditions need not be identical. Identical values can stand only once. Results filed as inconclusive are left out. Calls of active or inactive are those of the source. Unless noted, the call rests on the fitted dose curve.

Assay [1] concerns the target Bile acid receptor (Homo sapiens) (UniProt Q96RI1). As to the kind of experiment: qHTS assay for small molecule agonists of farnesoid X receptor signaling (AID 588527).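 Further: series mostly up to about 77 µM; 0% = vehicle basal and 100% = reference agonist.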 Particulars: HEK293T FXR-UAS-bla, beta-lactamase ratio, 16 h; activation: stronger effect = higher value. The procedure, abridged: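 Read-out: beta-lactamase reporter fluorescence with CCF4 substrate in GeneBLAzer FXR-UAS-bla HEK293T cells, after 16 h compound exposure at 37 C. Response scaled between DMSO basal (0%) and chenodeoxycholic acid at 100 uM (100%).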

Assay [2] in a line: qHTS assay for small molecule antagonists of peroxisome proliferator-activated receptor delta signaling (AID 588535; active means well fitted inhibition curve with a large enough effect in the signal ratio, with a control signal flat, not every such curve was filed as active; the % refers to the signal ratio; further: potency means the concentration at half of the fitted maximal effect;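 on max response: cells co-treated with a PPAR-delta agonist as stimulator during compound exposure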). Particulars: HEK293T PPARd-UAS-bla, beta-lactamase FRET ratio, 18 h; 460 nm channel. The procedure, abridged:
(§1)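 Inhibition of PPAR-delta response element-driven beta-lactamase expression is measured in HEK293T cells exposed to a compound titration series for 18 hrs at 37 C. Half-maximal inhibition comes from Hill equation fitting.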

The target of assay [3] is Peroxisome proliferator-activated receptor delta (Homo sapiens) (UniProt Q03181). The assay is described as above. The procedure, abridged: as §1
Peroxisome proliferator-activated receptor delta (Homo sapiens), sequence (Q03181 whole entry, looked up): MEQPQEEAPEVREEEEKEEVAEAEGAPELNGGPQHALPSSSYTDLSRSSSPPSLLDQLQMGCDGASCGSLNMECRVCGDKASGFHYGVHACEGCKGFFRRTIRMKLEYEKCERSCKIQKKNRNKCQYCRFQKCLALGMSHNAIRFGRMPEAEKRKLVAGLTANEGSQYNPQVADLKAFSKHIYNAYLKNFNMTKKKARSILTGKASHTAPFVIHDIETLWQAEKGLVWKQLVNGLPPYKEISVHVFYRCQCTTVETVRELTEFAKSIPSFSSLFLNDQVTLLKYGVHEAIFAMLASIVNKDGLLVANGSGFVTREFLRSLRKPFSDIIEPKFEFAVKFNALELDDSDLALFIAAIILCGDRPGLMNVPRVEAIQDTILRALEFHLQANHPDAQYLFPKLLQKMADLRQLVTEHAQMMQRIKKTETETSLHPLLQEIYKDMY
Assay [4] addresses Thyroid hormone receptor beta (Homo sapiens) (UniProt P10828). As to the kind of experiment: qHTS assay for small molecule agonists of thyroid hormone receptor beta signaling (AID 588545).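 Further: 0% = DMSO only and 100% = 10 nM T3.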 The procedure, abridged:
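TR-UAS-bla-GripTite HEK 293 cells in medium with 2% charcoal/dextran FBS, 0.1 mM NEAA and 1 mM sodium pyruvate were treated with titrated compounds for 18 hrs at 37 C. Beta-lactamase reporter was read with CCF4 dye (ex 405, em 460/530 nm); EC50 from Hill fits.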

Assay [5] in a line: qHTS assay for small molecule antagonists of retinoid X receptor alpha signaling (AID 588546; active means well fitted inhibition curve with a large enough effect in the signal ratio, with a control signal flat, not every such curve was filed as active; the % refers to the signal ratio; further: potency means the concentration at half of the fitted maximal effect;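 on max response: cells stimulated with 9-cis-retinoic acid as agonist; on the % scale 0 is the no-effect control and ±100 the full control effect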). Particulars: HEK293T RXRa-UAS-bla, beta-lactamase ratio, antagonist mode; measured here: W530 green channel, cytotoxicity proxy. The essentials: (§2)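 Beta-lactamase reporter inhibition, read as CCF4 fluorescence ratio (ex 405, em 460/530 nm) after 2 h at RT. HEK293T UAS-bla cells, 2500/well, were stimulated with 9-cis-RA at 500 or 100 nM final alongside test compound for 18 h at 37 C.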

The target in assay [6] is Retinoic acid receptor RXR-alpha (Homo sapiens) (UniProt P19793). The description is as above. Particulars: HEK293T RXRa-UAS-bla, beta-lactamase ratio, antagonist mode. The essentials:
as §2

The target of assay [7] is Thyroid hormone receptor beta (Homo sapiens) (UniProt P10828). As to the kind of experiment: qHTS assay for small molecule antagonists of thyroid hormone receptor beta signaling (AID 588547; active means well fitted inhibition curve with a large enough effect in the signal ratio, with a control signal flat, not every such curve was filed as active; the % refers to the signal ratio;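 further: cells stimulated with 0.4 nM T3 agonist during compound exposure; series mostly up to about 77 µM; on the % scale 0 is the no-effect control and ±100 the full control effect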). Particulars: TR-UAS-bla HEK293, beta-lactamase ratio, antagonist mode, 18 h. The procedure, abridged:
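TR-UAS-bla GripTite HEK293 cells in 2% charcoal/dextran FBS medium were preincubated 4 h at 37 C, given compound (0.59 nM to 92 uM) plus 0.4 nM T3 (final) for 18 h, then CCF4 for 2 h at RT; Hill fit gave IC50.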

Assay [8] can be described thus: qHTS assay for small molecule agonists of the antioxidant response element (ARE) signaling pathway (AID 651741; active means well fitted activation curve with a large enough effect in the signal ratio; the % refers to the signal ratio; further: potency means the concentration at half of the fitted maximal effect). The essentials:
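Reporter: beta-lactamase under ARE, stably in HepG2. Exposure: 16 h, 37 C, compounds delivered in DMSO by pin tool after 5 h cell preincubation. Readout: FRET substrate fluorescence after 2 h at RT.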

Assay [9] can be described thus: qHTS assay for small molecule activators of the p53 signaling pathway (AID 651743; active means well fitted activation curve with a large enough effect in the signal ratio, not every such curve was filed as active; the % refers to the signal ratio; further: potency means the concentration at half of the fitted maximal effect; on activation: series mostly up to about 92 µM; % of control where 0% means no effect). The note with it: HCT-116 p53RE-bla, beta-lactamase FRET ratio, 16 h; activation: stronger effect = higher value. The procedure, abridged: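 Agonist-mode quantitative HTS in HCT-116 cells carrying a p53-response-element beta-lactamase reporter; 16 h compound treatment at 37 C, then FRET substrate loading for 2 h at room temperature and fluorescence read.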

Assay [10] is described as follows: qHTS assay for environmental chemicals that activate the Aryl hydrocarbon Receptor (AhR) signaling pathway (AID 651777; active means well fitted curve in the direction sought with a large enough effect; an effect the other way counts as inactive or inconclusive; further: nearly all actives have a fitted effect of over 15% in size; further: potency means the concentration at half of the fitted maximal effect; on activation: % of control where 0% means no effect). The note with it: 1A2-DRE human hepatoma cells, luciferase, 24 h; activation: stronger effect = higher value. The essentials:
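Measured luciferase activity, read 30 min after One-Glo addition at room temperature, from human hepatoma cells bearing a dioxin response element–CYP1A2 promoter reporter and exposed to compound for 24 hr at 37 C.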

The target in assay [11] is Peroxisome proliferator-activated receptor alpha (Homo sapiens) (UniProt Q07869). The experiment in a line: qHTS assay for small molecule agonists of the peroxisome proliferator-activated receptor alpha (PPARalpha) signaling pathway (AID 651778; active means well fitted curve in the direction sought with a large enough effect; an effect the other way counts as inactive or inconclusive; further: % of control where 0% means no effect). The note with it: PathHunter PPARalpha complementation, chemiluminescence, 6 h; max response: stronger effect = higher value. The essentials:
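Cells plated at 2,000/well and held overnight at 37 C, 5% CO2, then compound added by pin tool for 6 hr; after PathHunter detection reagent and 60 min at room temperature, chemiluminescence from enzyme complementation was read.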

A short description of assay [12]: qHTS assay for small molecule agonists of the antioxidant response element (ARE) signaling pathway measured by Nrf2-dependant transcriptional activity (AID 720636; active means well fitted curve in the direction sought with a large enough effect in the repeat runs; an effect the other way counts as inactive or inconclusive;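 further: HepG2 cells with an ARE-driven luciferase reporter; % of control where 0% means no effect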). The essentials:
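In HepG2 cells engineered with an Nrf2-responsive luciferase gene, ARE induction was quantified as luminescence after 16 hr compound treatment at 37 C.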

A short description of assay [13]: qHTS assay for cell viability of the p53RE-bla HCT-116 cell line (AID 743292; active means well fitted curve in the direction sought with a large enough effect; an effect the other way counts as inactive or inconclusive; further: on the % scale 0 is the no-effect control and ±100 the full control effect; nearly all actives have a fitted effect of over 55% in size). The procedure, abridged:
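Intracellular ATP of p53RE-bla HCT-116 cells measured by luciferase luminescence following 16 h compound incubation at 37 C; DMSO-only wells served as vehicle controls.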

The target of assay [14] is Peroxisome proliferator-activated receptor delta (Homo sapiens) (UniProt Q03181). The experiment in a line: qHTS assay for small molecule agonists of peroxisome proliferator-activated receptor delta signaling (AID 588534).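 Further: 0% = DMSO basal wells and 100% = positive control agonist at 10 µM.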 The procedure, abridged:
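Agonist-mode beta-lactamase reporter readout (CCF4 dye, 2 h at RT) after 18 h at 37 °C exposure to a titration; Hill-equation fitting gave EC50 and maximal response.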

Assay [15] concerns the target Vitamin D3 receptor (Homo sapiens) (UniProt P11473). As to the kind of experiment: qHTS assay for small molecule agonists of vitamin D receptor signaling (AID 588543).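 Further: 0% = DMSO basal and 100% = reference agonist control.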 The procedure, abridged:
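GeneBLAzer VDR-UAS-bla HEK293T cells in 2% charcoal-stripped FBS medium were dosed with compound titrations for 16 h at 37 °C; CCF4 β-lactamase readout (405 nm ex, 460/530 nm em). EC50 and efficacy from Hill fits, normalized to 50 nM calcitriol (100%) and DMSO (0%).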

A short description of assay [16]: qHTS assay for small molecule agonists of the antioxidant response element (ARE) signaling pathway measured by Nrf2-dependant transcriptional activity - cell viability counter screen (AID 720653; active means well fitted curve in the direction sought with a large enough effect in the repeat runs; an effect the other way counts as inactive or inconclusive; further: on the % scale 0 is the no-effect control and ±100 the full control effect). Particulars: ARE-bla HepG2 viability, CellTiter-Glo ATP luminescence, 16 h; max response: stronger effect = lower value. The procedure, abridged:
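ARE-bla HepG2 cells (2,000/well) rested 5 hrs at 37C/5% CO2, then exposed to compounds in DMSO for 16 hrs. Viability was read in the same wells as intracellular ATP by luminescence, 30 min at room temperature after reagent addition.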

Assay [17] is described as follows: qHTS assay for cell viability of HEK293 cells (AID 743288; active means well fitted curve in the direction sought with a large enough effect; an effect the other way counts as inactive or inconclusive; further: nearly all actives have a fitted effect of over 50% in size; further: potency means the concentration at half of the fitted maximal effect; on max response: on the % scale 0 is the no-effect control and ±100 the full control effect). The note with it: ATP luminescence (CellTiter-Glo), 18 h; max response: stronger effect = lower value. The essentials: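 After 18 h compound exposure at 37 C, parental HEK293 cells (2,000/well) are lysed with CellTiter-Glo and luminescence is read following 30 min at room temperature.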
The target in assay [18] is Nuclear receptor subfamily 1 group I member 2 (Rattus norvegicus) (UniProt Q9R1A7). As to the kind of experiment: qHTS assay for small molecule activators of the rat pregnane X receptor (rPXR) signaling pathway (AID 651751; call rule not given here; further: 0% is about no effect). Particulars: rPXR reporter cells, luciferase (One-Glo), 24 h.
Nuclear receptor subfamily 1 group I member 2 (Rattus norvegicus), sequence (Q9R1A7 whole entry, looked up): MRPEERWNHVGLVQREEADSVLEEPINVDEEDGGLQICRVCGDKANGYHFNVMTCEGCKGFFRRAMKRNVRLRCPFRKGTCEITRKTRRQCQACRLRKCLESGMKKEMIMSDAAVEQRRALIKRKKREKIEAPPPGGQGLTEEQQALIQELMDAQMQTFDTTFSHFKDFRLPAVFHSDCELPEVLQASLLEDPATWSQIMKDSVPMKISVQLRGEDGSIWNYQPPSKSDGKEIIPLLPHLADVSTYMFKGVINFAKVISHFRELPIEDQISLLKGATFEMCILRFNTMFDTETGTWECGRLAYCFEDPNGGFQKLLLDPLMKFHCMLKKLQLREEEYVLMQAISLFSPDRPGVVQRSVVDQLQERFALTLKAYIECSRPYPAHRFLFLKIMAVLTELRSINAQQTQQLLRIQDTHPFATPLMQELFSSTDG

Retinoic acid receptor RXR-alpha (Homo sapiens), sequence (P19793 whole entry, looked up): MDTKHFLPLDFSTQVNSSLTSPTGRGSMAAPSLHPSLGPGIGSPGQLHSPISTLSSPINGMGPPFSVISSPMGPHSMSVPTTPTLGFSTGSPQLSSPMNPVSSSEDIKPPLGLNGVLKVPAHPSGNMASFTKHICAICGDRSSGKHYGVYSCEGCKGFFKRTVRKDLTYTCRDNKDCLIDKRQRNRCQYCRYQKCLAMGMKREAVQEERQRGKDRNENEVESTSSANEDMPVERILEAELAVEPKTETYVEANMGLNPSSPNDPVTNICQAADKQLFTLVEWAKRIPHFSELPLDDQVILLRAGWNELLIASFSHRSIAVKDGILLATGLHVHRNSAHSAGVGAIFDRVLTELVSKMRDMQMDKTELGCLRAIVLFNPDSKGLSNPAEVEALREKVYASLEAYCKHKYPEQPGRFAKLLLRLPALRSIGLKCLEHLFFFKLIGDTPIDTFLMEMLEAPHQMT
Bile acid receptor (Homo sapiens), sequence (Q96RI1 whole entry, looked up): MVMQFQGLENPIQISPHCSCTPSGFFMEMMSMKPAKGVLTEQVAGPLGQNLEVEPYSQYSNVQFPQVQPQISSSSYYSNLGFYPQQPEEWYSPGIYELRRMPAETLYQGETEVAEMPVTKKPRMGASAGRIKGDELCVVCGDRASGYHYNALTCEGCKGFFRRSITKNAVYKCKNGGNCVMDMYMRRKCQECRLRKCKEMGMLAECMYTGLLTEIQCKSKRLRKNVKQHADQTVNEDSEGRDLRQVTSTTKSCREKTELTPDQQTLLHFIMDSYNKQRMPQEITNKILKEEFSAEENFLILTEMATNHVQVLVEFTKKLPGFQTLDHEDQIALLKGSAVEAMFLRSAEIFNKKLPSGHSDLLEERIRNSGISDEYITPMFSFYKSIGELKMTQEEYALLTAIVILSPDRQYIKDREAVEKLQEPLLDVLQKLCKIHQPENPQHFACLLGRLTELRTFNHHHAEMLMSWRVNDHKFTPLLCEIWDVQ
Peroxisome proliferator-activated receptor alpha (Homo sapiens), sequence (Q07869 whole entry, looked up): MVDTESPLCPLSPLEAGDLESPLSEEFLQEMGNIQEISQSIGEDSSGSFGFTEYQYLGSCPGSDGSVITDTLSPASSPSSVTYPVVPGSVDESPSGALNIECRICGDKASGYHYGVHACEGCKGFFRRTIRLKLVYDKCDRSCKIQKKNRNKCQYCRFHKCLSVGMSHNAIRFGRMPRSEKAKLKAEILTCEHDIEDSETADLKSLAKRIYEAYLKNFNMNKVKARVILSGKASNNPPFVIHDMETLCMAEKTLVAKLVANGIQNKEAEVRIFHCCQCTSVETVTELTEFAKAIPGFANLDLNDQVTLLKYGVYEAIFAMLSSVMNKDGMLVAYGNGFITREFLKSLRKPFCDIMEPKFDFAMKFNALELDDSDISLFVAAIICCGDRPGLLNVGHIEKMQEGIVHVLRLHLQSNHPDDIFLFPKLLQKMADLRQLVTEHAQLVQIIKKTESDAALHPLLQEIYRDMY
Thyroid hormone receptor beta (Homo sapiens), sequence (P10828 whole entry, looked up): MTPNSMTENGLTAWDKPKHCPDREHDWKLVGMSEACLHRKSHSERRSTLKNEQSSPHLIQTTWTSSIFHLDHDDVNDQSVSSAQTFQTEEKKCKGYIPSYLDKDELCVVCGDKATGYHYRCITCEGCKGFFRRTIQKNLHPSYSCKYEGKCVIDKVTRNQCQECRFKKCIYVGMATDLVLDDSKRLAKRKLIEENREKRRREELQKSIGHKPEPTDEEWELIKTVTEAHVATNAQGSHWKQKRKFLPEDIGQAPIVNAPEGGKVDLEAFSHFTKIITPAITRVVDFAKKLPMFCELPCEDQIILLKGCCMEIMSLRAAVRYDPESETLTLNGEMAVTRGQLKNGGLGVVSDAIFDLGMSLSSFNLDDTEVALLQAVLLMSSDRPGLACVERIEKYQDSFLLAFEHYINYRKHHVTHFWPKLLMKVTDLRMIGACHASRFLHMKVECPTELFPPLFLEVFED
Vitamin D3 receptor (Homo sapiens), sequence (P11473 whole entry, looked up): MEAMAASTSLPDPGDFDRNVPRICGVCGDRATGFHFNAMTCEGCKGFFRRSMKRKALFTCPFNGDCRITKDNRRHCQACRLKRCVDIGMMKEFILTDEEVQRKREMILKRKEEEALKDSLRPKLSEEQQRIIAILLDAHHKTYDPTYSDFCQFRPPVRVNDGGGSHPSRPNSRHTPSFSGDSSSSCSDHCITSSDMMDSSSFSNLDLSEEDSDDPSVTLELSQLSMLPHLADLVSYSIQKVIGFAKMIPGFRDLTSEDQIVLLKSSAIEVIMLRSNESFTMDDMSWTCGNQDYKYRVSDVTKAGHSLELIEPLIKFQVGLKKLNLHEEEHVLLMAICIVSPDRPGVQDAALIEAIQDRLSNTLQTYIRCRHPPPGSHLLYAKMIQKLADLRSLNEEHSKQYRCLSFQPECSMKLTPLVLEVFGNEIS

Turning to `CCC(C)c1cc([N+](=O)[O-])cc([N+](=O)[O-])c1O` (stereo unspecified), the activation was 4.38% (inactive) in assay [1] and 6.77% (inactive) in assay [10]. Besides, the max response was 0.93% in assay [2], -3.63% in assay [5], 15.9% (inactive) in assay [6] and -1.93% (inactive) in [11]. Moreover, the Potency result in assay [3], in assay [4], in [12] and in assay [13] was “inactive” throughout. Further, in assay [7], the activity change % (negative = inhibition) is -14.7% (inactive). The Potency in assay [8] is 2.73 µM (active); in assay [9] it was 6.31 µM (active).
In the case of `C=C(C)C1CC=C(C)C(OC(C)=O)C1` (stereo unspecified), the activation in assay [1] is -0.422% (inactive).
Regarding `NC1=NC(S)C2N=CN=C2N1` (stereo unspecified), in assay [1], the activation was 2.34% (inactive).
Turning to `CCOP(=S)(OCC)SCn1nnc2ccccc2c1=O`, the activation in [1] was 3.29% (inactive); in assay [9], 2.43% (inactive); in assay [10], 6.1% (inactive). In addition, the outcome in assay [14] and in [15] was inactive. In addition, the max response in assay [2] was 7.16%; in assay [5], 30.8%; in assay [11], -0.264% (inactive); in assay [16], -19.9% (inactive). Further, the Potency entry in [3], in assay [4] and in [12] was “inactive” throughout. Moreover, the Potency in assay [6] is 39.8 µM (active); in [8], 54.5 µM (active). In [7], the activity change % (negative = inhibition) is -2.51% (inactive).
As to `CN(C)c1ccc(C(=O)c2ccc(N(C)C)cc2)cc1`, in [1], the activation was -3.55% (inactive). Also, the compound was classed as inactive in assay [15]. Also, the Potency result in [4] and in assay [13] was “inactive” throughout. In addition, the results for the Potency in assay [9] and in assay [10] were 3.98 µM (active) and 5.01 µM (active), respectively. Besides, the figures for the max response in assay [11], in [16] and in assay [17] were -1.25% (inactive), -12.9% (inactive) and -23.3% (inactive), respectively.
For `Nc1cc(Cl)c([N+](=O)[O-])cc1O`, the activation in assay [1] was -1.43% (inactive). Besides, the result in assay [14] was inactive.
In the same order, the values of `C=C(C)C(=O)OCC(CC)(COC(=O)C(=C)C)COC(=O)C(=C)C` are -1.88% (inactive) and “inactive”.
On to `C[C@]12CCC(=O)C=C1CC[C@@H]1[C@@H]2[C@@H](O)C[C@]2(C=O)[C@@H](C(=O)CO)CC[C@@H]12`, for which the activation in assay [1] is 1.4% (inactive). Further, in assay [14], the call was inactive.
Take `CCCCOC(=O)[C@@H](C)Oc1ccc(Oc2ccc(C(F)(F)F)cn2)cc1`: the activation in [1] was -2.63% (inactive). The compound was classed as inactive in assay [14].
On to `Clc1ccc(Cl)c(Cl)c1Cl`, for which the activation in assay [1] was 1.31% (inactive) and 2.13% (inactive). In assay [14], the call was inactive.
On to `CC[C@H]1CCCC(O[C@H]2CC[C@H](N(C)C)[C@@H](C)O2)[C@@H](C)C(=O)C2=C[C@@H]3[C@@H](C=C[C@@H]4C[C@@H](O[C@@H]5O[C@@H](C)[C@H](OC)[C@@H](OC)[C@H]5OC)C[C@@H]34)[C@@H]2CC(=O)O1` (stereo partly specified), for which the activation in assay [1] is 3.6% (inactive); in [10], -0.354% (inactive). Also, the Potency entry in assay [4], in assay [12] and in [13] was “inactive” each time. Besides, the activity change % (negative = inhibition) in [7] is -5.92% (inactive). Moreover, the Potency in [8] is 48.6 µM (active). The max response in assay [11] is -2.17% (inactive); in [16], 3.99% (inactive); in [17], -1.89% (inactive); in assay [18], -7.6% (inactive).
With `CCC[CH2][Sn]([Cl])([Cl])[CH2]CCC`, the values for the activation in assay [1] and in [10] were -1.2% (inactive) and -11.4% (inactive), respectively. Also, the max response was -91.3% in [2], 25.9% in assay [5], -2.73% (inactive) in assay [11] and -14.6% (inactive) in [18]. The Potency in [3] is 3.98 µM (active); in assay [6], 3.98 µM (active); in assay [8] it was 1.93 µM (active); in assay [17], 39.8 µM (active). Further, in [12], the Potency result was “inactive”.
